Five molecules from PubChem BioAssay (EPA / NIEHS) can be followed below.

Inconclusive results are not listed. Active and inactive are the calls of the source. How the source made its calls, unless noted: active means hit-call score of the fitted dose curve at least 0.9, where 1 is the maximum; inconclusive means response in the unintended direction; inactive means score below 0.9.

The nature of experiment [1]: ATG_TCF_b_cat_CIS: Attagene CIS-FACTORIAL HepG2 Assay for human T-Cell-Factor with beta-catenin (TCF/b-cat) (AID 2282965; active means hit-call score of the fitted dose curve at least 0.9, where 1 is the maximum; inactive means score below 0.9). Conditions: HepG2 TCF/beta-catenin cis-reporter transcription, actives raise or lower the signal. The gist of the method:
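In this cis-format system, transfected HepG2 cells report endogenous transcription factor activity. Readout after 24 h exposure is reporter transcript abundance from RT-PCR and capillary electrophoresis, analysed for gain or loss of signal versus DMSO.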

The nature of experiment [2]: ATG_TAL_CIS: Attagene CIS-FACTORIAL HepG2 Assay for human TAL Basal Promoter (AID 2282966; active means hit-call score of the fitted dose curve at least 0.9, where 1 is the maximum; inactive means score below 0.9;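 further: background control endpoint measuring basal TAL promoter reporter mRNA not a specific factor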). Conditions: HepG2 Attagene cis-factorial TAL promoter reporter; actives raise or lower the signal. The gist of the method:
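After 24 hours of chemical exposure, transfected HepG2 cells yielded RNA that was converted to 6-FAM-labelled, HpaI-digested reporter fragments for capillary electrophoresis. Values derive from bidirectional fitting against DMSO controls.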

The nature of experiment [3]: ATG_TGFb_CIS: Attagene CIS-FACTORIAL HepG2 Assay for human Transforming Growth Factor (TGF) (AID 2282967; active means hit-call score of the fitted dose curve at least 0.9, where 1 is the maximum; inactive means score below 0.9). To be noted: HepG2 Attagene CIS TGFb reporter, mRNA transcription; actives raise or lower the signal. The method in brief: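 Transient MRTU transfection of HepG2 (FuGene 6). Dose 24 h. TriZol RNA, oligo(dT) RT, PCR, 6-FAM primer extension, HpaI cut, CE. Bidirectional fit, DMSO = baseline.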

Experiment [4] is described as follows: ATG_VDRE_CIS: Attagene CIS-FACTORIAL HepG2 Assay for human Vitamin D Receptor Element (VDRE) (AID 2282968; active means hit-call score of the fitted dose curve at least 0.9, where 1 is the maximum; inactive means score below 0.9). Conditions: HepG2 VDRE cis-reporter transcription, actives raise or lower the signal. The gist of the method:
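Transfected HepG2 reporter cells, chemical treatment 24 h. RNA isolated, cDNA amplified with reporter-specific primers, products analysed by capillary electrophoresis. Endpoint fitted in both directions versus DMSO.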

The target in experiment [5] is Nuclear receptor subfamily 1 group I member 3 (Homo sapiens) (UniProt Q14994). Put plainly: ATG_CAR_TRANS: Attagene TRANS-FACTORIAL HepG2 Assay for human Constitutive Androstane Receptor (CAR) (AID 2282969).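 Further: activators raise reporter mRNA above DMSO so AC50 marks induction.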 Conditions: HepG2 Attagene TRANS-FACTORIAL CAR reporter. The gist of the method: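 Steps: transient transfection of HepG2 with multiple GAL4-UAS reporter units; 24 h compound incubation; RNA isolation, RT-PCR, 6-FAM primer extension, HpaI digest; capillary electrophoresis. Gain-of-signal relative to DMSO negative control.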
Nuclear receptor subfamily 1 group I member 3 (Homo sapiens), sequence (Q14994 whole entry, looked up, the tested form may be a part): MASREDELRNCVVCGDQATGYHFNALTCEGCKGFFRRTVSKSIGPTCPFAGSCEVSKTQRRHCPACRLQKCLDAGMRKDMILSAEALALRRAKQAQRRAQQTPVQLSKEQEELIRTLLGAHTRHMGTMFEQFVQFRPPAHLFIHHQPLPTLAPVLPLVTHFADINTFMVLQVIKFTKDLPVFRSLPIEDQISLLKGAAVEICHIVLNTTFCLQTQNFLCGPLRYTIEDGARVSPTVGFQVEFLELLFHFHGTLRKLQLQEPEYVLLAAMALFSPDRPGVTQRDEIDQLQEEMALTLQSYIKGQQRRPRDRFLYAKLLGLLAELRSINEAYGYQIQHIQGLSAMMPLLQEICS

In experiment [6] the target is Estrogen receptor (Homo sapiens) (UniProt P03372). Nature of the experiment: ATG_ERa_TRANS: Attagene TRANS-FACTORIAL HepG2 Assay for human Estrogen Receptor alpha (ERa) (AID 2282970). To be noted: HepG2 Attagene TRANS ERa GAL4 reporter, mRNA. The gist of the method:
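Liver-derived HepG2 cells expressing chimeric nuclear receptor-Gal4 proteins from transient transfection were exposed for 24 hours. Gain of reporter mRNA signal versus DMSO, read by capillary electrophoresis of FAM-labelled PCR products, was recorded.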

The target of experiment [7] is X-box-binding protein 1 (Homo sapiens) (UniProt P17861). Nature of the experiment: ATG_Xbp1_CIS: Attagene CIS-FACTORIAL HepG2 Assay for human X-box Binding Protein 1 (XBP1) (AID 2282972; active means hit-call score of the fitted dose curve at least 0.9, where 1 is the maximum; inactive means score below 0.9). To be noted: HepG2 XBP1 cis-element reporter, Attagene multiplex; actives raise or lower the signal. The method in brief:
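Multiplexed cis-reporter readout in transfected HepG2 liver cells. Exposure lasted 24 hours. Activity in either direction was fitted against DMSO as negative control and baseline.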

A short description of experiment [8]: ATG_GAL4_TRANS: Attagene TRANS-FACTORIAL HepG2 Assay for GAL4 (Internal Marker) (AID 2282976). To be noted: HepG2 Attagene TRANS GAL4 internal marker reporter. The method in brief: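 First, HepG2 cells were transfected with reporter units under GAL4-UAS control. Next, they were treated with chemical for 24 h. Finally, RNA was reverse-transcribed, PCR-amplified, FAM-labelled and resolved by capillary electrophoresis, with induction scored against DMSO.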

The target in experiment [9] is Glucocorticoid receptor (Homo sapiens) (UniProt P04150). Put plainly: ATG_GR_TRANS: Attagene TRANS-FACTORIAL HepG2 Assay for human Glucocorticoid Receptor (GR) (AID 2282978).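 Further: activators score as hits since higher reporter transcript over DMSO is fitted.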 Conditions: HepG2 Attagene TRANS GR reporter, mRNA transcription. The gist of the method:
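Readout is reporter transcript from a chimeric GR-Gal4 acting on GAL4-UAS in transfected human HepG2 liver cells after 24 h exposure, quantified by RT-PCR and capillary electrophoresis. Activation fitted upward against DMSO.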

In experiment [10] the target is Hepatocyte nuclear factor 4-alpha (Homo sapiens) (UniProt P41235). Put plainly: ATG_HNF4a_TRANS: Attagene TRANS-FACTORIAL HepG2 Assay for human Hepatocyte Nuclear Factor 4 alpha (HNF4a) (AID 2282982). Conditions: HepG2 HNF4a transactivation reporter, mRNA readout. The method in brief:
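Using HepG2 liver cells transfected with GAL4-UAS reporter units, chemical-induced mRNA increases were assessed after 24 hours. Fluorescent RT-PCR fragments were separated by capillary electrophoresis and compared with DMSO negative controls.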

The nature of experiment [11]: ATG_M_32_TRANS: Attagene TRANS-FACTORIAL HepG2 Assay for M32 Transcription Factor (Internal Marker) (AID 2282984).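 Further: transcript level of a background control reporter unit measured by RT-PCR and capillary electrophoresis.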 To be noted: HepG2 Attagene TRANS M32 internal marker reporter. The gist of the method: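 Fluorescence-detected mRNA induction, HepG2 liver cells, 24 h after dosing. Multiple GAL4-UAS reporter units introduced by transient transfection; background-control endpoint analysed for gain of signal against DMSO.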

For experiment [12], the target named is Nuclear receptor subfamily 4 group A member 2 (Homo sapiens) (UniProt P43354). Put plainly: ATG_NURR1_TRANS: Attagene TRANS-FACTORIAL HepG2 Assay for human Nuclear Receptor Related Protein 1 (NURR1) (AID 2282985). To be noted: HepG2 Attagene TRANS reporter, mRNA readout. The method in brief: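 Chimeric NR-Gal4 proteins were expressed in human HepG2 cells bearing GAL4-UAS reporter units, and induced reporter mRNA was quantified 24 h post-dosing by RT-PCR and capillary electrophoresis.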
Nuclear receptor subfamily 4 group A member 2 (Homo sapiens), sequence (P43354 whole entry, looked up, the tested form may be a part): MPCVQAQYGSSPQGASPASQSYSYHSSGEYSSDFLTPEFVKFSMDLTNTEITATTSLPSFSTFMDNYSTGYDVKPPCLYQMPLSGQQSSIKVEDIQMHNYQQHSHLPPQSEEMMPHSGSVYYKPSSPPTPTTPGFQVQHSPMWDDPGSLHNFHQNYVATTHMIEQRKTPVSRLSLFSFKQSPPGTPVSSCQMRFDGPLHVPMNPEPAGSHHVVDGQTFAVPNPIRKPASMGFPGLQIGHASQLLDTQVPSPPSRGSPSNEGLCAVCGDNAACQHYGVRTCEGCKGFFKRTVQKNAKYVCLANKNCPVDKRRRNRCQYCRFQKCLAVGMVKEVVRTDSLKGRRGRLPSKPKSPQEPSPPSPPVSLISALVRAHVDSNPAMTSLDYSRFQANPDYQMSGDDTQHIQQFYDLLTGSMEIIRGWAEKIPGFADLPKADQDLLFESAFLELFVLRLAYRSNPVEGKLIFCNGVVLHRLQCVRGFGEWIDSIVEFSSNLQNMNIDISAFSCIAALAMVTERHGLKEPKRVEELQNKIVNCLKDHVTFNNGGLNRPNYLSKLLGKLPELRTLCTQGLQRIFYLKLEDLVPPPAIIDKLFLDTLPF

For experiment [13], the target named is Transcriptional activator Myb (Homo sapiens) (UniProt P10242). Put plainly: ATG_Myb_CIS: Attagene CIS-FACTORIAL HepG2 Assay for human Myeloblastosis (Myb) Proto-Oncogene Transcription Factor (AID 2282986; active means hit-call score of the fitted dose curve at least 0.9, where 1 is the maximum; inactive means score below 0.9). Conditions: HepG2 Attagene CIS-FACTORIAL Myb reporter transcription; actives raise or lower the signal. The gist of the method: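 Reporter mRNA is quantified by RT-PCR and capillary electrophoresis 24 h after dosing HepG2 cells transfected with cis-regulated reporter units, which track endogenous transcription factor activity. Gain and loss of signal are fitted versus DMSO baseline.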
Transcriptional activator Myb (Homo sapiens), sequence (P10242 whole entry, looked up): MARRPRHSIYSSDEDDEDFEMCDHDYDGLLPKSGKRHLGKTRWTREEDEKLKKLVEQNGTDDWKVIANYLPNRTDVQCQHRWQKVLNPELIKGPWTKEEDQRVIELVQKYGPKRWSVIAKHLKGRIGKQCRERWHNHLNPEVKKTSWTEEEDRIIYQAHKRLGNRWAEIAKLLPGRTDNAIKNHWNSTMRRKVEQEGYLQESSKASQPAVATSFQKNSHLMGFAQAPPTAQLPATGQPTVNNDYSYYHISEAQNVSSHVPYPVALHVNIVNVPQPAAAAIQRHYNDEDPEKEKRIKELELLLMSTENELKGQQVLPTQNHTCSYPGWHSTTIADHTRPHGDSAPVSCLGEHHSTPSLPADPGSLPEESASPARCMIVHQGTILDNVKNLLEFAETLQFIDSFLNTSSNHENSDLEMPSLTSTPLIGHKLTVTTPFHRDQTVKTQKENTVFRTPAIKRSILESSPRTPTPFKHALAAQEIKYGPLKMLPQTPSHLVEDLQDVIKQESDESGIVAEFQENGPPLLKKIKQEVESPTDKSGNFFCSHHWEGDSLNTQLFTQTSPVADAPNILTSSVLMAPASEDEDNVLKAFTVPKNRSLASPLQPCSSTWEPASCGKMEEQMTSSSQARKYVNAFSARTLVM

Experiment [14] in a line: ATG_M_19_TRANS: Attagene TRANS-FACTORIAL HepG2 Assay for M19 Transcription Factor (Internal Marker) (AID 2282974). Conditions: HepG2 Attagene TRANS-FACTORIAL M19 internal marker reporter. The gist of the method:
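Background-control readout: after 24 h chemical exposure of transfected HepG2 carrying GAL4-driven reporter units, RNA was reverse-transcribed, amplified, fluorescently labeled and sized by capillary electrophoresis; gain-of-signal fit against DMSO.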

For experiment [15], the target named is Oxysterols receptor LXR-alpha (Homo sapiens) (UniProt Q13133). Nature of the experiment: ATG_LXRa_TRANS: Attagene TRANS-FACTORIAL HepG2 Assay for human Liver X Receptor alpha (LXRa) (AID 2282980). To be noted: HepG2 Attagene TRANS reporter, LXRa transactivation. The method in brief:
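Transfect HepG2 with GAL4-UAS multiplex reporter constructs (TRANS format, chimeric receptor-GAL4); treat 24 h; extract RNA, reverse-transcribe, PCR-amplify, FAM-label, HpaI-digest; resolve fragments by capillary electrophoresis. Upward response vs DMSO.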

The target in experiment [16] is Bile acid receptor (Homo sapiens) (UniProt Q96RI1). Nature of the experiment: ATG_FXR_TRANS: Attagene TRANS-FACTORIAL HepG2 Assay for Farnesoid X Receptor (FXR) (AID 2282979).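 Further: hits raise reporter mRNA above DMSO so AC50 marks FXR activation.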 To be noted: HepG2 Attagene TRANS FXR-GAL4 reporter transcription. The method in brief:
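Transient transfection of HepG2 with multiplexed GAL4-UAS reporter units; exogenous FXR-GAL4 chimera. Dose 24 h → TriZol RNA → oligo(dT) RT → PCR, 6-FAM primer extension, HpaI cut → CE. Gain vs DMSO.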

Experiment [17] addresses Oxysterols receptor LXR-beta (Homo sapiens) (UniProt P55055). Nature of the experiment: ATG_LXRb_TRANS: Attagene TRANS-FACTORIAL HepG2 Assay for human Liver X Receptor beta (LXRb) (AID 2282981). Conditions: HepG2 Attagene TRANS GAL4-LXRb reporter, mRNA. The method in brief: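 Liver-derived HepG2 cells transfected with Gal4-responsive reporters were dosed for 24 h. Activation was scored as rise in reporter mRNA, by RT-PCR and capillary electrophoresis, above DMSO baseline.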

Experiment [18] in a line: ATG_M_06_TRANS: Attagene TRANS-FACTORIAL HepG2 Assay for M06 Transcription Factor (Internal Marker) (AID 2282983).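 Further: reporter transcript level by RT-PCR then capillary electrophoresis fluorescence.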 To be noted: HepG2 Attagene TRANS M06 internal marker reporter. The gist of the method: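 Background control endpoint: reporter mRNA from transiently transfected HepG2 after 24 h dosing, detected by RT-PCR with capillary electrophoresis fluorescence. Analysed for gain versus DMSO.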

Oxysterols receptor LXR-alpha (Homo sapiens), sequence (Q13133 whole entry, looked up, the tested form may be a part): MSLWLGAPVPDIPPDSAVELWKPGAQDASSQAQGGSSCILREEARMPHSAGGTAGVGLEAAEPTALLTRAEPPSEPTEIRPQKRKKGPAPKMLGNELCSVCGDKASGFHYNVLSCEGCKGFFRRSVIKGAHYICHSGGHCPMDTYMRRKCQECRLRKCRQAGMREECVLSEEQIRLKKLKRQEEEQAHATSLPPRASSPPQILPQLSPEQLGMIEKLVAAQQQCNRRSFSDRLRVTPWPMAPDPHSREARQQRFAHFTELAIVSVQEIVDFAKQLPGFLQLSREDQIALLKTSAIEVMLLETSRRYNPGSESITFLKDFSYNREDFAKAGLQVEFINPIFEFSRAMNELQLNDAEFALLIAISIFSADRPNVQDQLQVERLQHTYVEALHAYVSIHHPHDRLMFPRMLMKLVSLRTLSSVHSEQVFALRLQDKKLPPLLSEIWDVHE
Hepatocyte nuclear factor 4-alpha (Homo sapiens), sequence (P41235 whole entry, looked up, the tested form may be a part): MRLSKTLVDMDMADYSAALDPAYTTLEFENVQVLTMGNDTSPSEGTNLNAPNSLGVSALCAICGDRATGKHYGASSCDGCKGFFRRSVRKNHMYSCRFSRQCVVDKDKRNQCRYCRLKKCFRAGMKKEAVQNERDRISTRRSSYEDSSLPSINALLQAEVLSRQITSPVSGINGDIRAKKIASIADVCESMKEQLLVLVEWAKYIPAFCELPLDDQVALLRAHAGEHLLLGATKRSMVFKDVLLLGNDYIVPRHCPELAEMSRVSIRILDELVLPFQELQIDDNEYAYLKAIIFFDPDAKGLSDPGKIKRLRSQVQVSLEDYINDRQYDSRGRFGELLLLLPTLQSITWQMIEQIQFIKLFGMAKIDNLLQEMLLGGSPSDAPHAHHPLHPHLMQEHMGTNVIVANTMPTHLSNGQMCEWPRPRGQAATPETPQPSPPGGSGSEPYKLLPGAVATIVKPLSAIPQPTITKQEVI
X-box-binding protein 1 (Homo sapiens), sequence (P17861 whole entry, looked up): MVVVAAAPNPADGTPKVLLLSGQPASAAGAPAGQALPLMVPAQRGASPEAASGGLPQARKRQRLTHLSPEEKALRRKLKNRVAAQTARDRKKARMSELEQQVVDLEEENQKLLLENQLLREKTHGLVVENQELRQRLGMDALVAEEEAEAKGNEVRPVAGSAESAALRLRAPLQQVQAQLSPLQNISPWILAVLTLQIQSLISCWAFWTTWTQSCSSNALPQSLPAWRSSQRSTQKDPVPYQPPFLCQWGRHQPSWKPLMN
Estrogen receptor (Homo sapiens), sequence (P03372 whole entry, looked up, the tested form may be a part): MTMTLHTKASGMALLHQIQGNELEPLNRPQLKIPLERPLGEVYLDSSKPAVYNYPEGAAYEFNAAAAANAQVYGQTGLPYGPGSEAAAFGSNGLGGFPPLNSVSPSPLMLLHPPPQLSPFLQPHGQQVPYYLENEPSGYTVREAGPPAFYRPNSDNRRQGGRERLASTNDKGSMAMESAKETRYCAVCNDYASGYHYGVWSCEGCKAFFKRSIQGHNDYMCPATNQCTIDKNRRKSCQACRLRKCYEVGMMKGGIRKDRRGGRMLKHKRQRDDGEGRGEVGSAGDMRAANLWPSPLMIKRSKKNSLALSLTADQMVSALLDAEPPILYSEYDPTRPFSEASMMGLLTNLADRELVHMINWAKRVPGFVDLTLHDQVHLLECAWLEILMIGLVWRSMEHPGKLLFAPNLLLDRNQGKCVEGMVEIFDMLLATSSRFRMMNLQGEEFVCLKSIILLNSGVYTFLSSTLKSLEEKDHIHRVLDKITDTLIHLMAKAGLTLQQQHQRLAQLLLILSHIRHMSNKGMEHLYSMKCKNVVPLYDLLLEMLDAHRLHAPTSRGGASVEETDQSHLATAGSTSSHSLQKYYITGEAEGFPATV
Bile acid receptor (Homo sapiens), sequence (Q96RI1 whole entry, looked up, the tested form may be a part): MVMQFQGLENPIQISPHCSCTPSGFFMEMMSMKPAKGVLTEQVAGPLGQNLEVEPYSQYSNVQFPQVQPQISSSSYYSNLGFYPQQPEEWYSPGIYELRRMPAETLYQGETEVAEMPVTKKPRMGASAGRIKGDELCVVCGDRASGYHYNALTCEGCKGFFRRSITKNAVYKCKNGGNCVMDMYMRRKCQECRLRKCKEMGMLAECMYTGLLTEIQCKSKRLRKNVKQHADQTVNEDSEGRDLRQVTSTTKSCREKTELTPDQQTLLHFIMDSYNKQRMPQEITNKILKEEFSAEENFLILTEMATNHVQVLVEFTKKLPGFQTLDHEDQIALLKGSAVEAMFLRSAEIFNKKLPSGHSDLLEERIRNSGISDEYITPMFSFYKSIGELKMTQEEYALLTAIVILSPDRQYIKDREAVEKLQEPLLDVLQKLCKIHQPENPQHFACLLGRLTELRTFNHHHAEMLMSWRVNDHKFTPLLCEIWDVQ
Oxysterols receptor LXR-beta (Homo sapiens), sequence (P55055 whole entry, looked up, the tested form may be a part): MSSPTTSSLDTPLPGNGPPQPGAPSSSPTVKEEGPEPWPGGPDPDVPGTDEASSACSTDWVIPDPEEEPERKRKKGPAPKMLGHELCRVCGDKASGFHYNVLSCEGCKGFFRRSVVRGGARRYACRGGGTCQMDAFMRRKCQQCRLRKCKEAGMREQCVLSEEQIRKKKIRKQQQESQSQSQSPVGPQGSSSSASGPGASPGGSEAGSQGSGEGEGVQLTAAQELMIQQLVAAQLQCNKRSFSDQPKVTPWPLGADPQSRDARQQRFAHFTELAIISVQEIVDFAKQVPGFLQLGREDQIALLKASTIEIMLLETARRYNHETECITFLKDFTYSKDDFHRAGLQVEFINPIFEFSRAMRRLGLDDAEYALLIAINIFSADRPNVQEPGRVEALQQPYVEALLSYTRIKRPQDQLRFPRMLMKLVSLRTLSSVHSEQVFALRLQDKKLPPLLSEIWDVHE

As to `CC/C=C\CCOC(C)OCC` (stereo not drawn), the result in experiment [1], in experiment [2], in experiment [3], in [4], in experiment [5] and in experiment [6] was inactive. Besides, the molecule was called inactive in [7], in experiment [8], in [9], in experiment [10], in [11] and in experiment [12]. The outcome in [13] was inactive.
As for `COC(=O)c1cccc(C(=O)OC)c1`, the call in experiment [1], in [2], in [3], in experiment [4], in [5] and in experiment [6] was inactive. For the same molecule, the molecule was called inactive in experiment [7], in [14], in [8], in experiment [15], in experiment [11] and in experiment [13].
As usually defined, the AC50 is the midpoint of the concentration-response curve, whichever way the signal moves. With `c1ccc2c(c1)-c1ccc3ccc4cccc5cc-2c1c3c45`, the call in [1], in experiment [2], in experiment [3], in experiment [4], in experiment [5] and in [7] was inactive. Besides, the outcome in experiment [16], in experiment [15], in experiment [17], in experiment [10], in [18] and in experiment [11] was inactive. Moreover, in experiment [13], the molecule was classed as inactive. For the same molecule, the AC50 in experiment [6] was 0.422 µM (active).
For the molecule `CC1=CC(C)C(C=O)C(C)C1` (stereo not drawn) (tested in a mixture with another compound), the molecule was classed as inactive in [1], in experiment [2], in experiment [3], in experiment [5], in [6] and in experiment [7]. For the same molecule, the molecule was called inactive in experiment [9], in [16], in experiment [15], in [17], in [18] and in experiment [11]. For the same molecule, the result in experiment [12] and in [13] was inactive. The concentration at half-maximal activity (AC50) in experiment [4] was 28.8 µM (active).
As to `N#CCCNCCC#N`, the outcome in experiment [1], in [2], in [3], in [4], in [5] and in experiment [6] was inactive. Also, the molecule was called inactive in experiment [7], in experiment [8], in experiment [15], in [10], in [18] and in experiment [11]. The molecule was classed as inactive in experiment [12] and in experiment [13].
